The list is not random: actives were taken first. Their share in the collection is about 12%.
Shiga inhibitor: A qHTS for Small Molecule Inhibitors of Shiga Toxin. Vero cells, Shiga toxin protein synthesis inhibition reporter. inhibition, % at 38.7 µM. 290,000 tested, 9.2% active; in the data active means inhibition mostly above about 28%, no sharp cut-off; inactive means mostly below about 43%
FMDV inh: High Throughput Screening for Foot and Mouth Disease Virus Antivirals | Potency, µM (doses to about 57.9 µM), usual class: inhibitors | FMDV antiviral cell-based qHTS | 410,000 tested, 1.2% active; calls by dose curve; tested in HEK293T cells; further: read-out not given here; nearly all actives have a fitted effect of over 45% in size
CHX counter: Cycloheximide Counterscreen for Small Molecule Inhibitors of Shiga Toxin | cell reporter, cycloheximide protein synthesis inhibition counterscreen | max response, % | 300,000 tested, 12% active; in the data active means max response mostly above about 13%, no sharp cut-off; inactive means mostly below about 14%; further: read at 38.3 µM for the half of the compounds with a filed dose
Sm TGR block: qHTS Assay for the Inhibitors of Schistosoma Mansoni Peroxiredoxins. AID 485364, 2010. Potency, µM (series often up to 114 µM), actives largely listed as inhibitors. Schistosoma mansoni thioredoxin glutathione reductase (TGR), Q962Y6. 360,000 tested, 3% active. purified TGR, DTNB reduction, TNB absorbance 405 nm; active means well fitted inhibition curve with a large enough effect; inconclusive means small, poorly fitted or top-dose-only effect; inactive means no such curve, though single readings can be large or run the other way; further: nearly all actives have a fitted effect of over 60% in size
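TGR 20 nM + NADPH 100 uM (dispensed conc.), cpd preinc 15 min RT; start with NADPH (500 uM addition) then DTNB (15 mM addition). Kinetic TNB absorbance, 405 nm filter. Four-parameter Hill fit across titration.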
Numbers stand for hits; n = inactive; u = inconclusive; x = no result shown; + = active, no number; ! = not active in a repeat.

SMILES | Shiga inhibitor | FMDV inh | CHX counter | Sm TGR block
O=C(CCc1ccc(S(=O)(=O)NCCc2ccccc2)cc1)Nc1ccc2c(c1)OCO2 | n | n | n | n
CCCCCCCC/C=C\CCCCCCCC(=O)N[C@@H](CO)Cc1ccc(O)cc1 | x | n | x | x
Cc1ccc(OC(=O)c2cc(C)nn2C(C)(C)C)cc1 | n | n | n | n
O=C(Nc1ccc(NC(=O)c2ccccc2O)cc1)Nc1ccc(F)cc1F | n | n | n | n
COc1ccc(CNC(=O)Nc2ccccc2)cc1 | 65.3 | n | 45.3 | n
CN(c1ccccc1C(=O)Nc1ccc2c(c1)OCO2)S(C)(=O)=O | n | n | n | n
Cc1cccc(C(=O)NN2C(=O)C3C(c4ccccc4)C=CC(c4ccccc4)C3C2=O)c1 (stereo unspecified) | n | n | n | n
CC(=O)c1cccc(NC(=O)N2CCc3ccccc3C2)c1 | 100.0 | n | 25.3 | n
COc1ccccc1CC(=O)Nc1cc(C)ccn1 | 103 | n | 45 | n
O=C(Nc1ccc(Cc2ccc(NC(=O)C3CC3)cc2)cc1)C1CC1 | n | n | n | n
CCOc1cccc(=O)c2c(C)n(Cc3ccco3)c(C)c12 | n | n | n | 40µM
Cc1cc(/C=C2\C(=N)N3N=CSC3=NC2=O)c(C)n1Cc1ccccc1 | n | n | 14 | n
CCOC(=O)c1ccc(NC(=S)NC(=O)C2CCCC2)cc1 | n | n | 26.8 | u
Cc1nn(Cc2ccccc2)c(C)c1C(=O)NC1CCCc2ccccc21 (stereo unspecified) | n | n | n | n
CCOc1ccc2c(c1)c(C(C)=O)c(C)n2-c1ccccc1 | n | n | n | n
CCOC(=O)CCCCC(=O)c1[nH]c(=O)[nH]c1CSc1nnc2c3cc(Br)ccc3n(C)c2n1 | n | x | n | n
O=C(Nc1ccccc1)c1ccccc1NC(=O)C1CCCCC1 | n | n | n | n
COc1ccc(CNC(=O)Cc2c(C)c3c(cc(C)c4c(C)coc43)oc2=O)cc1 | x | n | x | n
CC(C)N(C(=O)NC(=O)Nc1ccccn1)S(C)(=O)=O | n | n | n | n
O=c1c2ccccc2nc2c3ccccc3c3nncn3n12 | n | u | n | n
COc1cc(SC)ccc1C(=O)Nc1ccc2c(c1)OCCO2 | n | n | 34 | n
COC(c1ccccc1)c1nnc(CCC(=O)NCCc2ccc(Cl)cc2)o1 (stereo unspecified) | n | n | n | n
CCN(CC)c1ccc(/C=N/NC(=S)NCc2ccccc2)c(O)c1 | n | n | n | n
CCOc1cc(/C=N/N=C(\N)c2nonc2N)cc(Br)c1OCc1cccc2ccccc12 | n | u | n | n
Cc1cc(-c2nnc(CCC(=O)NCC(C)c3ccccc3)o2)no1 (stereo unspecified) | n | n | n | n
SMILES | Shiga inhibitor | FMDV inh | CHX counter | Sm TGR block
C/C(=N\NC(=O)c1cc2ccccc2cc1O)c1cccs1 | 80 | n | 37 | n
CSc1nnc(NC(=O)c2cc(=O)c3cc(C)c(C)cc3o2)s1 | x | n | x | n
O=S(=O)(c1ccccc1)c1nnn2c1nc(NC1CCCCCC1)c1sccc12 | x | n | x | n
Cc1nc(N)sc1C(=O)NN | 82 | n | 23 | n
COc1cccc(C(=O)c2cc3cc(Cl)ccc3[nH]2)c1 | 42 | n | 38 | n
O=C(Nc1nnc2n1CCS2)c1ccc(F)cc1F | x | n | x | n
CCCCCn1cc2c(c1-c1ccc(Br)cc1)c(=O)n(C)c(=O)n2C | x | n | x | n
O=C(NCCc1ccc2c(c1)OCCO2)c1cc(F)cc(F)c1 | 21 | n | 25 | n
COCCn1c(C)cc(O)c(C(c2ccc(Cl)cc2)N2CCCCC2)c1=O (stereo unspecified) | x | n | x | 10µM
O=C(Cc1ccccc1)c1ccc(O)cc1 | x | n | x | x
CCOc1ccc(OCc2ccc(C(=O)N3CCCC3)o2)cc1 | 54 | x | 24 | n
N[C@H](C(=O)O)[C@H]1C[C@H]1C(=O)O | x | n | x | x
CN1CCN(C(=O)c2ccc(COc3ccc(C(C)(C)C)cc3)o2)CC1 | 65 | n | 49 | n
Cc1ccc2nc3n(c(=O)c2c1)CCCCC3 | 53 | n | 31 | n
CNS(=O)(=O)c1cccc(C(=O)Nc2cccnc2)c1 | n | n | n | n
Cc1cccn2c(=O)cc(COc3cccc(NC(=O)COc4ccc(F)cc4)c3)nc12 | x | u | x | n
O=C(Nc1ccccc1F)Nc1ccccc1Br | 68 | n | 25 | x
COc1ccccc1N1CCN(c2nc3ccccc3n3cnnc23)CC1 | x | n | x | n
COc1cccc(/C=C(\CC(=O)O)c2nc3ccccc3s2)c1 | n | n | n | n
COc1cccc(NC(=O)c2ccc(CN3CCc4ccccc4C3)cc2)c1 | n | n | n | n
Cc1ccc(-c2nc(CS(=O)CC(=O)NC3CCCC(C)C3C)c(C)o2)cc1 (stereo unspecified) | n | n | n | 45µM
O=C(NCc1cccs1)C(Cc1ccccc1)n1cccc1 (stereo unspecified) | n | n | n | 39.8µM
O=C(NN1C(=O)C2C3C=CC(C4CC34)C2C1=O)c1cccc(Cl)c1 (stereo unspecified) | 132 | n | 48 | n
COc1ccc(NC(=S)NC(NC(C)=O)C(Cl)(Cl)Cl)c([N+](=O)[O-])c1 (stereo unspecified) | n | n | n | n
COc1ccccc1NC(CC(=O)c1ccccc1)C(=O)OCC(=O)c1ccc(C)c(C)c1 (stereo unspecified) | 37 | n | 40 | n
SMILES | Shiga inhibitor | FMDV inh | CHX counter | Sm TGR block
CCOC(=O)c1ccc(NC(=S)NC2CCCC2)cc1 | + | n | 22.3 | n
Cc1ccc(CC(=O)c2ccc(Cl)cc2)cc1 | 68 | n | 47 | n
COc1ccc(CNC(=O)Nc2cccc(C)c2)cc1 | n | n | 21.9 | n
COc1ccc(C=C(c2nc3ccccc3s2)c2nc3ccccc3s2)cc1O | + | n | 89.0 | n
COc1ccccc1C(=O)Nc1ccc2c(c1)OCCO2 | 85 | n | 41 | n
N[C@@H](Cc1c[nH]c2ccccc12)C(=O)O | n | x | n | 14µM
CCN(CC)C(=O)c1c(-c2ccccc2)c(-c2ccccc2)nn(C)c1=O | x | n | x | n
Nc1[nH]c(N=NC(=O)c2ccc(F)cc2)c2ccccc12 | 121.1 | n | 90.9 | n
COc1ccc(/C=N/Nc2nonc2N)cc1 | n | n | 23 | n
Clc1ccc(Cc2nc(-c3cccnc3)no2)cc1 | n | n | 17 | n
CCc1cccc(C)c1NC(=O)CSc1nc2ccccc2nc1Cc1ccccc1 | x | n | x | n
Cc1cc(C)c2c(N)c(C(=O)N3CCN(c4ncccn4)CC3)sc2n1 | n | n | 31 | n
C/C(=N\NC(=O)c1ccc(CN2CCc3ccccc3C2)cc1)c1ccccc1O | n | 22.4µM | n | n
O=C(CSCc1cccc(CSCC(=O)Nc2ccc3ccccc3c2)n1)Nc1ccc2ccccc2c1 | n | n | n | n
